Inconclusive results are not listed. Calls of active or inactive are those of the source. How the source made its calls: active means hit-call score of the fitted dose curve at least 0.9, where 1 is the maximum; inconclusive means response in the unintended direction; inactive means score below 0.9.
What follows are molecules tested against human Vitamin D Receptor (VDR), VDR (gene 7421) (UniProt P11473) (assay: ATG_VDR_TRANS: Attagene TRANS-FACTORIAL HepG2 Assay for human Vitamin D Receptor (VDR) (AID 2283022)).
Sequence of human Vitamin D Receptor (VDR), VDR (gene 7421) (P11473 whole entry, looked up): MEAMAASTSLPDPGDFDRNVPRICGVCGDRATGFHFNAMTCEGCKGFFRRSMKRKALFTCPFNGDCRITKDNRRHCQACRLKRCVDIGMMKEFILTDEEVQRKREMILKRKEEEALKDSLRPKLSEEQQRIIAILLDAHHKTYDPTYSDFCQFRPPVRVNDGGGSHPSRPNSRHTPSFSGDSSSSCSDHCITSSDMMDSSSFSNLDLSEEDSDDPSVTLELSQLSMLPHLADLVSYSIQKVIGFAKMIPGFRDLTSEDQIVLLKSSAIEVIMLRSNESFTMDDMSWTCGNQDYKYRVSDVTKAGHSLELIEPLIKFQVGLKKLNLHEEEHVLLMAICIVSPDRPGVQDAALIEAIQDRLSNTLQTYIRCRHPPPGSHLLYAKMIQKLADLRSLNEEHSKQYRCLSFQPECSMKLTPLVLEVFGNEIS
Description: ATG_TRANS is a cell-based, multiplexed-readout assay that uses HepG2, a human liver cell line, with measurements taken at 24 hours after chemical dosing in a 24-well plate.ATG_VDR_TRANS is one of 30 assay component(s) measured or calculated from the ATG_TRANS assay. It is designed to make measurements of mRNA induction, a form of inducible reporter, as detected with fluorescence intensity signals by Reverse transcription polymerase chain reaction (RT-PCR) and Capillary electrophoresis technology.Data from the assay component ATG_VDR_TRANS was analyzed into 1 assay endpoint. This assay endpoint, ATG_VDR_TRANS, was analyzed in the positive analysis fitting direction relative to DMSO as the negative control and baseline of activity. Using a type of inducible reporter, measures of mRNA for gain-of-signal activity can be used to understand the reporter gene at the transcription factor-level as they relate to the gene VDR. Furthermore, this assay endpoint can be referred to as a primary readout, because this assay has produced multiple assay endpoints where this one serves a reporter gene function. To generalize the intended target to other relatable targets, this assay endpoint is annotated to the nuclear receptor intended target family, where the subfamily is non-steroidal.
Human liver HepG2 cells are transiently transfected with multiple reporter transcription units (MRTUs) in 6-well plates using FuGene 6 reagent (Roche; 3 ml FuGene/1 mg DNA). The MRTU constructs are regulated by a cis-regulating element (promoter). […] A major difference between the CIS and TRANS system is that in CIS activities of endogenous TFs are measured, whereas the TRANS assay evaluates changes in activities of exogenous, chimeric NR-Gal4 proteins. […] At the end of 24 hour incubation, total RNA was isolated using TriZol reagent (Invitrogen). The isolated RNA is then reverse-transcribed using oligo(dT) primer and Mo-MLV reverse transcriptase (Invitrogen) with DNAse I (Ambion) treatment for 30 min. The one-tenth of the produced cDNA was amplified by PCR using Taq DNA polymerase (Invitrogen) and two reporter sequence-specific primers. The PCR products were fluorescently labeled by primer extension with 6-arboxyfluorescein (6-FAM) 5'-labeled reporter sequence-specific primer (2 min at 95 C, 20 s at 68 C and 10 min at 72 C) and these products were digested with 5U of HpaI (New England Biolabs) for 2h at 37 C. The fragments were purified using Qiaquick PCR columns (Qiagen), analyzed on an ABI 3130xL genetic analyzer (Applied Biosystems) with peak positions identified by using a set of X-rhodamine (ROX)-labeled MapMarker1000 molecular weight standards (BioVentures). The raw capillary electrophoresis data was processed using Attagraph software (Attagene).

Compound | outcome
CN(N=O)C(N)=O | inactive
C[C@]12CC[C@@H](O)C[C@@H]1CC[C@@H]1[C@@H]2CC[C@]2(C)C(=O)CC[C@@H]12 | inactive
O=c1oc2ccccc2c(O)c1C(CC(O)c1ccc(-c2ccc(Br)cc2)cc1)c1ccccc1 (stereo not given) | inactive
COC(F)(C(F)(F)C(F)(F)F)C(F)(C(F)(F)F)C(F)(F)F (stereo not given) | inactive
CCCSP(=S)(OCC)Oc1ccc(Cl)cc1Cl (stereo not given) | inactive
CCCCN(CCCC)C(=S)[S-].CCCCN(CCCC)C(=S)[S-].[Ni+2] | inactive
O=C(O)COc1ccc(Cl)cc1 | inactive
CC(c1ccccc1)(c1ccc(O)cc1)c1ccc(O)cc1 | inactive
Cc1cccc(OP(=O)(Oc2cccc(C)c2)Oc2cccc(C)c2)c1 | inactive
C=CCCl | inactive
O=C(N[C@H]1CN2CCC1CC2)c1ccc2c(c1)OCCO2 | inactive
CC1CC(=O)O1 (stereo not given) | inactive
O=C1c2ccccc2C(=O)C1C(=O)C(c1ccccc1)c1ccc(Cl)cc1 (stereo not given) | inactive
c1csc(-c2ccc(-c3cccs3)s2)c1 | inactive
O=C(CBr)c1ccc(O)cc1 | inactive
CCOC(=O)CC(=O)CCl | inactive
O=NN1CCOCC1 | inactive
CC(C=O)Cc1ccc2c(c1)OCO2 (stereo not given) | inactive
Clc1cccc(Cl)c1Cl | inactive
N#Cc1ccccc1Cl | inactive

Compound | outcome
c1cc[c]([Sb]([c]2ccccc2)[c]2ccccc2)cc1 | inactive
CC(C)N(C(=O)CCl)c1ccccc1 | inactive
O=NN1CCCCCC1 | inactive
Nc1cccnc1 | inactive
O=[N+]([O-])c1c2ccccc2cc2ccccc12 | inactive
CCOC(=O)C(SP(=S)(OC)OC)c1ccccc1 (stereo not given) | inactive
CC(C)[C@@H](Nc1ccc(C(F)(F)F)cc1Cl)C(=O)OC(C#N)c1cccc(Oc2ccccc2)c1 (stereo not given in full) | inactive
N#Cc1cccnc1 | inactive
C[N+](C)(C)Cc1ccccc1 | inactive
O=S1OC[C@@H]2[C@H](CO1)[C@]1(Cl)C(Cl)=C(Cl)[C@@]2(Cl)C1(Cl)Cl (stereo not given in full) | inactive
CCOP(=S)(OCC)Oc1ccc(Cl)cc1Cl | inactive
Brc1c(Br)c(Br)c(Oc2c(Br)c(Br)c(Br)c(Br)c2Br)c(Br)c1Br | inactive
C1CCC(C2CCCCC2)CC1 | inactive
NNCCO | inactive
N#CCCC(Br)(C#N)CBr (stereo not given) | inactive
O=C(NC(=O)c1c(F)cccc1F)Nc1cc(Cl)c(Oc2ncc(C(F)(F)F)cc2Cl)c(Cl)c1 | inactive
O=C(NC(=O)c1c(F)cccc1F)Nc1ccc(Cl)cc1 | inactive
FC(F)OCC(F)(F)C(F)(F)F | inactive
CCOC(=O)Cc1ccccc1 | inactive
BrCc1ccc(Br)cc1 | inactive
